# The source made the active and inactive calls. Entries that show only a call come without a potency. Unless noted, the call rests on the fitted dose curve; in most records, active means well fitted curve in the direction sought with a large enough effect in the repeat runs; inconclusive means weak or mixed curves; inactive means no such curve, though single readings can be large; an effect the other way counts as inactive or inconclusive.
# Columns and labels:
# [1] = biological target: Estrogen receptor (Homo sapiens) (UniProt P03372); test: qHTS assay to identify small molecule antagonists of the estrogen receptor alpha (ER-alpha) signaling pathway (AID 743069; active means well fitted curve in the direction sought with a large enough effect in the signal ratio in the repeat runs, not every such curve was filed as active; inconclusive means weak or mixed curves, or effect the other way; inactive means no such curve, though single readings can be large or run the other way; the % refers to the signal ratio)
# Sequence of Estrogen receptor (Homo sapiens) (P03372 whole entry, looked up): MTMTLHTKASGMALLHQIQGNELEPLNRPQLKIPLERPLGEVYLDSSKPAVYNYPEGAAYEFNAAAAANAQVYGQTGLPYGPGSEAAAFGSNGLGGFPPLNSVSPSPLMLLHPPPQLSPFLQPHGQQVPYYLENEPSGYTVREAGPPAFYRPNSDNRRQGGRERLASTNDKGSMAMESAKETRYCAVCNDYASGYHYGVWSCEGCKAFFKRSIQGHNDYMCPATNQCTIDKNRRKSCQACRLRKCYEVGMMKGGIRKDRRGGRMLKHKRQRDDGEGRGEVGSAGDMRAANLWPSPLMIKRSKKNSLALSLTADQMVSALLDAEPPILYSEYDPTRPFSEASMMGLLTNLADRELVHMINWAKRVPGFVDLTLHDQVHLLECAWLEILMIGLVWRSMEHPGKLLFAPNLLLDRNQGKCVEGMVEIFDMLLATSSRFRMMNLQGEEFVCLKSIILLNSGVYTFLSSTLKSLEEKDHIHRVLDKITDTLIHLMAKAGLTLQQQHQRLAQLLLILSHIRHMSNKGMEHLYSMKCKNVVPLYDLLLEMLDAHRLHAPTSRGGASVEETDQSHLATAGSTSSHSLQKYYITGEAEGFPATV
# Procedure, shortened: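 HEK293 cells stably carrying an ER-alpha-UAS-bla beta-lactamase reporter were pre-cultured overnight in 2% charcoal-stripped FBS medium. Test compounds in DMSO were added together with 17beta-estradiol for 18 hr at 37C. Read-out was fluorescence after 2 hr with LiveBLAzer B/G FRET substrate at room temperature.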
# [2] = qHTS assay to identify small molecule antagonists of the estrogen receptor alpha (ER-alpha) signaling pathway - cell viability counter screen (AID 743074; calls by dose curve; further: nearly all actives have a fitted effect of over 45% in size; further: potency means the concentration at half of the fitted maximal effect)
# [3] = biological target: Estrogen receptor (Homo sapiens) (UniProt P03372); test: qHTS assay to identify small molecule agonists of the estrogen receptor alpha (ER-alpha) signaling pathway (AID 743075; calls by dose curve; further: potency means the concentration at half of the fitted maximal effect)
# [4] = qHTS assay to identify small molecule antagonists of the estrogen receptor alpha (ER-alpha) signaling pathway using the BG1 cell line - cell viability counter screen (AID 743081);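 further: compound given together with 17beta-estradiol as the ER stimulus; nearly all actives have a fitted effect of over 45% in size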; further: potency means the concentration at half of the fitted maximal effect
# Aromatase (Homo sapiens) = Aromatase (Homo sapiens) (UniProt P11511); test: qHTS assay to identify aromatase inhibitors (AID 743083); further: nearly all actives have a fitted effect of over 55% in size; further: potency means the concentration at half of the fitted maximal effect
# Sequence of Aromatase (Homo sapiens) (P11511 whole entry, looked up): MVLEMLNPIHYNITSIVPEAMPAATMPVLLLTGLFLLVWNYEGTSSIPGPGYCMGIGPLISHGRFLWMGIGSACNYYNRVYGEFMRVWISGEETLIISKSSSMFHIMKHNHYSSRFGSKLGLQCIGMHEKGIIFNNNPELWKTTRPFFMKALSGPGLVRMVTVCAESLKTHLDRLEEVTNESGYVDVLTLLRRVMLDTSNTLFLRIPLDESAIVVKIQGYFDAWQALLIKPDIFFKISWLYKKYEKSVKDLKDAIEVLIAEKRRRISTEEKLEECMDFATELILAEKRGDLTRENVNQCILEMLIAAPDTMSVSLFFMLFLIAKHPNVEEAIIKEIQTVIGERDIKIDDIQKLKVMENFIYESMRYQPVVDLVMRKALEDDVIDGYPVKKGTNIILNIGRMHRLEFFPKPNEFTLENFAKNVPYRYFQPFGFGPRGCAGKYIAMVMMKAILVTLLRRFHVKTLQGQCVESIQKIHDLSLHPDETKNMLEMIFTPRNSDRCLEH
# [5] = qHTS assay to identify aromatase inhibitors - cell viability counter screen (AID 743084);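 further: cells stimulated with testosterone during compound exposure; nearly all actives have a fitted effect of over 55% in size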; further: potency means the concentration at half of the fitted maximal effect
# [6] = qHTS assay to identify small molecule that activate the aryl hydrocarbon receptor (AhR) signaling pathway - cell viability counter screen (AID 743086);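 further: HepG2 liver cells carrying the AhR DRE luciferase reporter; series mostly up to about 70 µM; nearly all actives have a fitted effect of over 45% in size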
# Procedure, shortened: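 HepG2-AhR-luc (HG2L7.5c1) cells, 4000/well, were preincubated 5 h at 37C, exposed to compound in qHTS format for 24 hr at 37C, then given CellTiter-Fluor for 30 min; viability was read as fluorescence in the reporter wells.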
# [7] = qHTS assay for small molecule agonists of the antioxidant response element (ARE) signaling pathway - cell viability counter screen (AID 743203; calls by dose curve; further: nearly all actives have a fitted effect of over 55% in size; further: potency means the concentration at half of the fitted maximal effect)
# Procedure, shortened: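 Compounds in DMSO were pinned onto ARE-bla HepG2 cells plated 5 hrs earlier at 2,000 cells/well. Sixteen hours later at 37C/5% CO2, CellTiter-Glo was added and luminescence measured after 30 min at room temperature.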
# [8] = qHTS assay for small molecule activators of the heat shock response signaling pathway - cell viability counter screen (AID 743209); further: nearly all actives have a fitted effect of over 50% in size; further: potency means the concentration at half of the fitted maximal effect
# Procedure, shortened: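 Counter screen for cytotoxicity in HeLa HSE-bla reporter cells. Treatment was 5 h at 37 C; viability was detected by luminescent ATP assay (CellTiter-Glo) in the same wells as the beta-lactamase read.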
# [9] = qHTS assay to identify small molecule antagonists of the thyroid receptor (TR) signaling pathway (AID 743065); further: nearly all actives have a fitted effect of over 55% in size; further: potency means the concentration at half of the fitted maximal effect
# Procedure, shortened: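 GH3.TRE-Luc rat pituitary cells carrying two TR response elements driving luciferase were plated for 4 h, given compound plus 1 nM T3 (final), and incubated 23.5 h at 37 C. ONE-Glo luminescence measured reporter inhibition; CellTiter-Fluor fluorescence tracked cytotoxicity.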
# [10] = system: thyroid hormone receptor (rat, GH3 cells); test: qHTS assay to identify small molecule agonists of the thyroid receptor (TR) signaling pathway (AID 743066; calls by dose curve)
# [11] = biological target: Peroxisome proliferator-activated receptor gamma (Homo sapiens) (UniProt P37231); test: qHTS assay to identify small molecule agonists of the peroxisome proliferator-activated receptor gamma (PPARg) signaling pathway (AID 743094; active means well fitted activation curve with a large enough effect in the signal ratio in the repeat runs, not every such curve was filed as active; inconclusive means weak or mixed curves, or effect the other way; inactive means no such curve, though single readings can be large or run the other way; the % refers to the signal ratio)
# Sequence of Peroxisome proliferator-activated receptor gamma (Homo sapiens) (P37231 whole entry, looked up): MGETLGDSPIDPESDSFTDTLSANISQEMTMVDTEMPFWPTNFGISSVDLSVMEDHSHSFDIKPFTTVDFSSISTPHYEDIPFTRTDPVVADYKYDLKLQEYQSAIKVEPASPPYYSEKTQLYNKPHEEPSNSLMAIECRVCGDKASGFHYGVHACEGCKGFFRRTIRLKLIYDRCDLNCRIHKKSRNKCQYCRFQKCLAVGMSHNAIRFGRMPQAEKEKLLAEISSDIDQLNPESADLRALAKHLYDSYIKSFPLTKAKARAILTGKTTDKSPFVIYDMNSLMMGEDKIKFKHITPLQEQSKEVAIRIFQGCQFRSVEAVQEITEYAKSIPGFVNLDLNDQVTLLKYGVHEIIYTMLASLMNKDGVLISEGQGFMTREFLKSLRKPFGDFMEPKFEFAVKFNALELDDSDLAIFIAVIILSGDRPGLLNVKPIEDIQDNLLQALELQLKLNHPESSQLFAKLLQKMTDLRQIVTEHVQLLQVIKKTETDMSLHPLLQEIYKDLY
# Procedure, shortened: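 Following 5 h plating at 37C, PPARg-bla HEK293H cells receive compound or DMSO for 17 h; fluorescence intensity is recorded after LiveBLAzer B/G loading for 1 h at room temperature.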
# [12] = biological target: Estrogen receptor (Homo sapiens) (UniProt P03372); test: qHTS assay to identify small molecule agonists of the estrogen receptor alpha (ER-alpha) signaling pathway using the BG1 cell line (AID 743079); further: nearly all actives have a fitted effect of over 20% in size
# [13] = qHTS assay to identify small molecule antagonists of the estrogen receptor alpha (ER-alpha) signaling pathway using the BG1 cell line (AID 743080; calls by dose curve;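 further: BG1 cells stimulated with 17beta-estradiol alongside compound; nearly all actives have a fitted effect of over 25% in size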; further: potency means the concentration at half of the fitted maximal effect)
# Procedure, shortened: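 Luciferase inhibition measured with ONE-Glo after 30 min at RT in BG1Luc4E2 cells given test compounds and 17beta-estradiol for 21.5 h at 37 C; CellTiter-Fluor viability read in the same wells beforehand.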
# [14] = biological target: Peroxisome proliferator-activated receptor gamma (Homo sapiens) (UniProt P37231); test: qHTS assay to identify small molecule antagonists of the peroxisome proliferator-activated receptor gamma (PPARg) signaling pathway (AID 743191; calls by dose curve; further: series mostly up to about 63 µM; nearly all actives have a fitted effect of over 30% in size)
# Procedure, shortened: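 GeneBLAzer PPARg UAS-bla HEK293H cells carrying a UAS-driven beta-lactamase reporter were plated at 3000 cells/well, preincubated 5 h at 37C, then given compound for 17 h at 37C; LiveBLAzer B/G FRET substrate was read after 1 h at room temperature.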
# [15] = qHTS assay to identify small molecule antagonists of the peroxisome proliferator-activated receptor gamma (PPARg) signaling pathway - cell viability counter screen (AID 743194); settings: Potency: co-treated with 50 nM rosiglitazone; further: nearly all actives have a fitted effect of over 55% in size; further: potency means the concentration at half of the fitted maximal effect
# Procedure, shortened: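 PPARg-UAS-bla HEK293H cells were plated, rested 5 h at 37 C, then treated with compounds plus rosiglitazone (50 nM final) for 17 h at 37 C; viability was then read by CellTiter-Glo luminescence after 30 min at room temperature.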
# [16] = biological target: Aryl hydrocarbon receptor (Homo sapiens) (UniProt P35869); test: qHTS assay to identify small molecule that activate the aryl hydrocarbon receptor (AhR) signaling pathway (AID 743085); further: nearly all actives have a fitted effect of over 15% in size; further: potency means the concentration at half of the fitted maximal effect;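 on activation: HG2L7.5c1 human HepG2 liver cells with stably integrated DRE-driven firefly reporter; series mostly up to about 70 µM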
# Sequence of Aryl hydrocarbon receptor (Homo sapiens) (P35869 whole entry, looked up): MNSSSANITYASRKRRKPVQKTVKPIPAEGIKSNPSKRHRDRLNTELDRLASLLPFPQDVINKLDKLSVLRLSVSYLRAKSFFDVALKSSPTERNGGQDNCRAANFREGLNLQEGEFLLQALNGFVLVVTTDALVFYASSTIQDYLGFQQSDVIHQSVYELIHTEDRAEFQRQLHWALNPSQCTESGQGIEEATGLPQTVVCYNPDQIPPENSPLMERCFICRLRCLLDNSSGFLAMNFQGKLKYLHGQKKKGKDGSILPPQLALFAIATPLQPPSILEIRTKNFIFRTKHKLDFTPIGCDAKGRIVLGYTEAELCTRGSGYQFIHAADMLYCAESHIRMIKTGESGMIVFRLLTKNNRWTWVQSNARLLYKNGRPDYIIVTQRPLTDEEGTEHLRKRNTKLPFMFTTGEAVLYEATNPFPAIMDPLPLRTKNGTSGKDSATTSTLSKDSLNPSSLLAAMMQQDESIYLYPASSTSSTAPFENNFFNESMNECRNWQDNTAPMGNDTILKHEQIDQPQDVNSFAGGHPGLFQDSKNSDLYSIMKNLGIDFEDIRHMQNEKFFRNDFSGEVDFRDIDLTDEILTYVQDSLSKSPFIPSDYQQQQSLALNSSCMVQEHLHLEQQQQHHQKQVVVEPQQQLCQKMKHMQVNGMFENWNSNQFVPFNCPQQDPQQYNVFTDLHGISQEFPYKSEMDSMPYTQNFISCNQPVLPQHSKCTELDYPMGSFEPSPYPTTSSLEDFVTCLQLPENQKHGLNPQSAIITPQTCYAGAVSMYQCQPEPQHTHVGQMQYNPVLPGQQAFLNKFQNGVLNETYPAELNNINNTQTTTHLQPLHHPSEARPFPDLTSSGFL
# Procedure, shortened: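 HepG2 cells stably carrying a 20-DRE firefly luciferase reporter (HG2L7.5c1) treated with compound for 24 hr at 37C. Luciferase read by ONE-Glo luminescence, with CellTiter-Fluor viability read first.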
# [17] = qHTS assay for small molecule agonists of the antioxidant response element (ARE) signaling pathway (AID 743202; active means well fitted activation curve with a large enough effect in the signal ratio in the repeat runs, not every such curve was filed as active; inconclusive means weak or mixed curves, or effect the other way; inactive means no such curve, though single readings can be large or run the other way; the % refers to the signal ratio; further: potency means the concentration at half of the fitted maximal effect)
# Procedure, shortened: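 Read-out: LiveBLAzer B/G FRET substrate fluorescence after 2 h at room temperature, following 16 h compound treatment at 37 C of HepG2 cells carrying an ARE-driven beta-lactamase reporter.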
# [18] = qHTS assay for small molecule activators of the heat shock response signaling pathway (AID 743210; active means well fitted activation curve with a large enough effect in the signal ratio in the repeat runs, with a control signal flat, not every such curve was filed as active; inconclusive means weak or mixed curves; the % refers to the signal ratio; further: series mostly up to about 63 µM)
# Procedure, shortened: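 HSE-bla HeLa cells (beta-lactamase reporter under heat shock response elements) were exposed to compounds for 5 h at 37 C, then loaded with LiveBLAzer B/G FRET substrate for 2.5 h at room temperature before fluorescence reading.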
Structure (SMILES),Potency [1],Potency [2],Potency [3],Potency [4],Potency (Aromatase (Homo sapiens)),Potency [5],Potency [6],Potency [7],Potency [8],Potency [9],Potency [10],Potency [11],Potency [12],Potency [13],Potency [14],Potency [15],Potency [16],Potency [17],outcome [18]
CN1C(=O)C(O)N=C(c2ccccc2)c2cc(Cl)ccc21 (stereo not given),inactive,inactive,inactive,inactive,inactive,inactive,inactive,inactive,inactive,,,,,,,,,,
COC(C)(C)CCC[C@H](C)C/C=C/C(C)=C/C(=O)OC(C)C,,inactive,,inactive,inactive,inactive,inactive,,,61.1 µM (active),inactive,inactive,,,,,,,
CC(C)(OO)c1ccccc1,inactive,inactive,inactive,inactive,inactive,inactive,inactive,61.1 µM (active),49 µM (active),,,inactive,inactive,inactive,inactive,inactive,,,
CCOP(=S)(OCC)SCn1nnc2ccccc2c1=O,,49 µM (active),19.5 µM [inconclusive] (active),,34.4 µM (active),54.5 µM (active),,,inactive,61.1 µM (active),inactive,inactive,,,,43.6 µM (active),inactive,3.06 µM (active),
N#Cc1cc(I)c(O)c(I)c1,,,,inactive,,inactive,inactive,,inactive,27.3 µM (active),inactive,,,,,,inactive,,inactive
CC(C)(C)C(O)C(Oc1ccc(Cl)cc1)n1cncn1 (stereo not given),,,,,21.1 µM (active),inactive,inactive,,inactive,,inactive,,,,,inactive,18.6 µM (active),,
CCCCc1c(C)nc(NCC)nc1OS(=O)(=O)N(C)C,,inactive,inactive,,inactive,,,inactive,inactive,,inactive,,,,,inactive,,27.3 µM (active),inactive
CCO[C@H]1O[C@@H]2OC3(C)CC[C@H]4[C@H](C)CC[C@@H]([C@H]1C)[C@@]24OO3,,,,,,,,inactive,inactive,,,,,,inactive,inactive,,,inactive
CCCCC(O)(Cn1cncn1)c1ccc(Cl)cc1Cl (stereo not given),,inactive,inactive,,48.5 µM (active),68.5 µM (active),,,inactive,61.1 µM (active),,inactive,,54.4 µM (active),,,,,
CC1CC(CC2CCC(N)C(C)C2)CCC1N (stereo not given),inactive,inactive,inactive,31.1 µM (active),inactive,,,inactive,inactive,,inactive,inactive,inactive,,,inactive,inactive,,inactive
Sc1ccccc1Cl,,,,,,,,inactive,inactive,,,,,,,inactive,,inactive,inactive
CCOC(=O)CBr,,inactive,,inactive,inactive,inactive,inactive,inactive,inactive,inactive,inactive,inactive,,,inactive,inactive,,inactive,inactive
O=C(CBr)Nc1ccc(Cl)cc1C(=O)c1ccccc1F,,,,,,,,inactive,inactive,,,,,,inactive,,,23.7 µM (active),inactive
COc1cc(CC(C)N)cc2c1OCO2 (stereo not given),,,inactive,,inactive,inactive,inactive,inactive,inactive,,inactive,inactive,inactive,inactive,inactive,inactive,inactive,,inactive
CCCC(Cn1cncn1)c1ccc(Cl)cc1Cl (stereo not given),,,,inactive,12.2 µM (active),inactive,inactive,inactive,,61.1 µM (active),inactive,,,,,,inactive,,inactive
ClP(Cl)(Cl)(Cl)Cl,inactive,inactive,inactive,inactive,inactive,inactive,inactive,inactive,inactive,,inactive,,inactive,inactive,inactive,inactive,,inactive,inactive
